# A selection: hits, their analogues and other compounds. The true share with any hit is near 12%.
# Sm TGR block: qHTS Assay for the Inhibitors of Schistosoma Mansoni Peroxiredoxins; Schistosoma mansoni thioredoxin glutathione reductase (TGR), Q962Y6; 360,000 compounds, 3% hits; purified TGR, DTNB reduction, TNB absorbance 405 nm; AID 485364, 2010; Potency, µM (top dose mostly 114 µM), for the others: at the top dose activity change, negative = inhibition, actives largely listed as inhibitors; active means well fitted inhibition curve with a large enough effect; inconclusive means small, poorly fitted or top-dose-only effect; inactive means no such curve, though single readings can be large or run the other way; further: potency means the concentration at half of the fitted maximal effect; on the % scale 0 is the no-effect control and ±100 the full control effect; nearly all actives have a fitted effect of over 60% in size
#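 First, TGR (20 nM dispensed) and NADPH were mixed with compound. Second, a 15 min room-temperature incubation followed. Third, further NADPH and then DTNB were added to start the reaction. Finally, TNB absorbance was monitored kinetically.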
# CHX counter: Cycloheximide Counterscreen for Small Molecule Inhibitors of Shiga Toxin | cell reporter, cycloheximide protein synthesis inhibition counterscreen | max response, % | 300,000 compounds, 12% hits | AID 2314, 2010; in the data active means max response mostly above about 13%, no sharp cut-off; inactive means mostly below about 14%; further: read at 38.3 µM for the half of the compounds with a filed dose; 0% is about no effect
# Shiga toxin inh: A qHTS for Small Molecule Inhibitors of Shiga Toxin; Vero cells, Shiga toxin protein synthesis inhibition reporter; inhibition, % at 38.7 µM; 290,000 compounds, 9.2% hits; in the data active means inhibition mostly above about 28%, no sharp cut-off; inactive means mostly below about 43%; further: 0% is about no effect
# FMDV antiviral: High Throughput Screening for Foot and Mouth Disease Virus Antivirals | FMDV antiviral cell-based qHTS | Potency, µM (titrated, usually from 57.9 µM), for the others: top-dose activity change, negative = inhibition, usual class: inhibitors | 410,000 compounds, 1.2% hits; calls by dose curve; tested in HEK293T cells; further: read-out not given here; potency means the concentration at half of the fitted maximal effect; on the % scale 0 is the no-effect control and ±100 the full control effect; nearly all actives have a fitted effect of over 45% in size
# * marks the source's active call; other numbers are inactive results; i = inactive; ? = inconclusive; nt = no result given; + = active, no number.
SMILES,Sm TGR block,CHX counter,Shiga toxin inh,FMDV antiviral
COc1ccc(C2CC(c3cccs3)=NN2C(=O)c2ccccc2)cc1OC (stereo not given),11.3%,2.4,-4.3,-18.6%
COc1ccccc1-c1noc(-c2ccccc2C(=O)NCC2CCCO2)n1 (stereo not given),2.6%,16.1*,-0.9,-6.6%
COc1ccc(-n2nc3cc(N)c(Br)cc3n2)cc1,4.3%,30.2*,nt,51.3%
Cc1ccc2oc(=O)n(CCNC(=O)Nc3ccccc3Cl)c2c1,3.5%,nt,nt,?
CCc1sc(C(=O)Nc2ccc(NC(C)=O)cc2)cc1C,-2.0%,8.3,27.2,14.9%
Cc1cc(C2=NNC(=NC3CC3)SC2)c(C)n1Cc1ccco1,-9.2%,94.7*,136.9*,3.16µM*
Cc1ccc[n+](CC(=O)Nc2ccc([N+](=O)[O-])cc2)c1,35.5µM*,-2.0,nt,0.0%
COc1ccc(-c2c3c(=O)n(C)c(=O)n(C)c3c3c(-c4ccccc4)nc4ccccc4n23)cc1,5.7%,nt,nt,?
COc1ccc(NC(=O)c2ccco2)c(OC)c1,-5.8%,41.8*,74.2*,29.5%
CCN(CC)c1cc2c(cc1F)c(=O)c(S(=O)(=O)c1ccc(C)cc1)cn2Cc1ccc(F)cc1,-1.4%,nt,nt,-14.2%
C=CCn1c(SCC(C)=O)nc2scc(-c3ccco3)c2c1=O,2.82µM*,0.9,2.9,-5.4%
Oc1ccc(/C=C/c2ccc3ccccc3n2)cc1,-18.4%,7.2,23.8,-87.8%
CCOC(=O)C1CCCN(C(=O)c2cc3c(=O)n(C)c4ccccc4c3s2)C1 (stereo not given),-7.7%,nt,nt,?
Cc1cc(SCC(=O)N/N=C/c2ccc(O)c(O)c2O)c(C)cc1Br,35.5µM*,-2.6,-17.3,-29.7%
Cc1nc2cc(N3CCCCC3)c(NC(=O)c3cccnc3)cc2c(=O)n1Cc1ccccc1,0.0%,-3.8,-20.5,-4.9%
COc1cc(C2C=C(Nc3ccccc3)C(=O)N2c2ccccc2)ccc1O (stereo not given),-20.8%,37.4*,57.1*,?
Cc1cc(C(=O)CSCCCn2c(=O)[nH]c3ccccc32)c(C)n1C,-29.5%,-1.1,-1.4,3.0%
Cc1ccc(C)c(Cn2cc(CCC(=O)NC3CCCCC3)c3ccccc32)c1,3.0%,nt,nt,-10.5%
C/C(Cn1cnc([N+](=O)[O-])n1)=N\NC(=O)c1ccncc1,-0.5%,4.0,16.4,-9.7%
CCC(C)Nc1nc(-c2ccc3c(c2)NC(=O)CO3)cs1 (stereo not given),-58.5%,28.2,50.4*,-1.0%
O=C(CNC(=O)c1ccccc1)N/N=C/c1cccs1,5.9%,-1.2,29.8,5.6%
CC1Cc2cc(/C(O)=C3/C(=O)C(=O)N(CC4CCCO4)C3c3ccco3)ccc2O1 (stereo not given),-6.1%,41.3*,74.3*,3.3%
Cc1ccc(NC(=O)CN(Cc2ccccc2)S(=O)(=O)c2ccc3nc(C)sc3c2)c(C)c1,-0.1%,nt,nt,-23.9%
Fc1ccc(-c2nc(-c3cccs3)no2)cc1,3.0%,44.4*,127.0*,-11.9%
COC(=O)c1ccccc1SCC(=O)Nc1ccc(N2CCOCC2)cc1,-23.6%,37.4*,54.6*,30.0%
SMILES,Sm TGR block,CHX counter,Shiga toxin inh,FMDV antiviral
CCN(Cc1ccccc1)C(=O)c1ccc(C(=O)N(CC)Cc2ccccc2)cc1,-20.2%,-2.0,-12.2,?
O=C(c1cc(-c2ccco2)on1)N1CCc2ccccc2C1,12.6µM*,8.6,35.7,69.7%
Cc1ccc(NC(=O)NCCN2CCCCC2)cc1Cl,1.4%,13.1*,1.3,-5.9%
CC(=Nc1ccccc1)C1=C(O)CCCC1=O,-3.9%,-5.4,-1.8,4.5%
Cn1nc(OC(=O)Nc2cccc(Cl)c2)cc1C(F)(F)F,0.0%,5.2,15.5,-5.5%
COc1ccc(C)cc1NC(=O)c1sc2nc(-c3ccc(F)cc3)cn2c1C,-15.0%,nt,nt,-7.6%
CC(=O)CCc1oc2ccccc2c1-c1ccccc1,-25.8%,-4.9,3.6,-28.4%
O=C(Nc1cccc(-c2nc3cccnc3s2)c1)c1cccnc1Cl,10.5%,17.6*,30.9*,-10.0%
COCCNC(=O)CSc1nc(-c2cc(OC)c(OC)c(OC)c2)[nH]c1-c1ccc(Cl)cc1,4.4%,nt,nt,10.5%
O=C(O)Cc1ccc(C(=O)CSc2ccccc2)s1,20µM*,-2.0,29.9,-4.8%
O=[N+]([O-])c1cc2c(cc1[N+](=O)[O-])OCCOCCOCCOCCO2,?,-3.7,12.0,-18.0%
COCCn1c(SCC(=O)Nc2ccc(Br)cc2)nc2c([nH]c3ccccc32)c1=O,8.2%,nt,nt,1.2%
CC(/C=N/NC(=O)Cn1nnc(N)n1)=C\c1ccc(C(C)C)cc1,-7.9%,24.3*,76.9*,-17.2%
CCN1C(=O)c2ccccc2S(=O)c2ccc(C(=O)NCc3ccc(Cl)cc3)cc21 (stereo not given),2.0%,nt,nt,?
CC(C)c1ccc(CNc2nc(-c3ccco3)nn2S(=O)(=O)c2ccc3ccccc3c2)cc1,-7.2%,nt,nt,23.7%
Cc1ccc2cc(CN(Cc3ccco3)S(=O)(=O)c3c(C)ccc4nsnc34)c(=O)[nH]c2c1,8.91µM*,-1.9,29.7,-7.9%
CC(=O)c1sc(NC(=O)COc2ccccc2)nc1C,29.9%,15.3*,57.4*,52.7%
CCOc1ccc(C(=O)NC(=S)Nc2ccc(N3CCCCC3)cc2)cc1[N+](=O)[O-],0.0%,2.1,-6.4,?
CC(C)c1ccc(NC(=O)CN2C(=O)c3cccc4cccc2c34)cc1,6.7%,nt,nt,-11.4%
Nc1nonc1-c1nc2ccccc2n1CC(=O)Nc1ccccc1,-1.5%,-2.3,-0.9,-2.2%
CCN(CC)c1ccc(/C=N/NC(=O)C(O)(c2ccccc2)c2ccccc2)o1,14.1µM*,3.8,-3.9,nt
Cc1ccc(S(=O)(=O)Nc2nc(-c3ccc(F)cc3)cs2)cc1,-12.8%,13.3*,-0.5,10.4%
COCc1cc(=O)[nH]c(Nc2nc3ccc(C)cc3o2)n1,-17.5%,42.8*,82.3*,?
O=C(Oc1ccc2c(c1)OCC2=O)c1ccccc1,-3.1%,44.5*,+,nt
CC(=O)Nc1ccc(S(=O)(=O)NCCc2csc3nc(-c4cccc(C)c4)nn23)cc1,0.3%,nt,nt,-2.0%
SMILES,Sm TGR block,CHX counter,Shiga toxin inh,FMDV antiviral
CSc1ccc(CNc2ccc(Cl)cc2)cc1,-25.2%,26.7*,79.3*,nt
CCC1CCCCN1C(=O)Cn1c(=O)n(CCCCCC(=O)NCc2ccccc2Cl)c(=O)c2sccc21 (stereo not given),-6.8%,nt,nt,-3.7%
C#CCOCCOCCOCCNc1nc(N2CCN(C(=O)CCCCCCCCCCNC(=O)Cn3cc(CCCCCN)nn3)CC2)nc(N2CCN(C(=O)CCCCCCCCCCNC(=O)Cn3cc(C[C@@H](C)O)nn3)CC2)n1,-33.2%,nt,nt,-5.3%
O=C(Nc1nc(-c2ccccn2)cs1)Nc1ccc(F)cc1F,4.9%,35.0*,84.5*,-7.3%
COc1ccc2c(c1)S/C(=C\C(=O)c1ccncc1)N2C,-2.2%,46.7*,109.8*,37.5%
CCn1ccc2cc(S(=O)(=O)N3CCC(C(=O)NCc4cccc(Cl)c4)CC3)ccc21,-1.6%,nt,nt,-13.5%
COc1ccc(CC(=O)OCCN(C)C)cc1,0.8%,5.4,2.5,-5.3%
Cc1cc(Br)c(NC(=O)CN(C)CCOc2ccccc2)c(Br)c1,22.3%,11.0*,23.6,-5.0%
CSCC[C@H](NC(=O)[C@H](Cc1ccccc1)NC(=O)[C@H](Cc1cnc[nH]1)NC(=O)CNC(=O)[C@@H](NC(=O)[C@H](C)NC(=O)[C@H](Cc1c[nH]c2ccccc12)NC(=O)[C@H](CC(C)C)NC(=O)[C@H](CC(N)=O)NC(=O)CN)[C@@H](C)O)C(N)=O,nt,-6.2,-4.1,nt

# Source: PubChem BioAssay
